# From PubChem BioAssay AID1981 (Southern Research Specialized Biocontainment Screening …, 2009)
# Screen size: about 2,200 compounds; about 480 (22%) were called active. The list is a sample of the results. Results with a measured potency or affinity are listed apart. A number with no mark means an inactive call. The rule behind the calls is not given here.
# Assay: S. Typhimurium GFP fluorescence modified counterscreen for PhoP regulon inhibitor project dose response (AID 1981);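 note: 0% = induced DMSO wells and 100% = uninduced wells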
# Conditions: 4 h; series mostly up to 150 µM; inhibition: at the top concentration
row,Structure (SMILES),inhibition
1,COc1cccc(/C=N/n2c(C)nc3ccccc32)c1OC,-10.1%
2,CCCn1c(N)nc2ccccc21,14%
3,CCCCn1c(N)nc2ccccc21,13.4%
4,CSc1nc2ccccc2n1Cc1cccc(F)c1,-9.11%
5,COc1ccc2c(c1)nc(N)n2Cc1ccccc1,5.95%
6,CCOc1cc(S(=O)(=O)N2CCN(CC)CC2)ccc1Cl,-9.5%
7,CC(C)Cn1cnc2sc3c(c2c1=N)CCCC3,-13%
8,CCn1c(C)cc(=S)c2ccccc21,-32%
9,CC(C)(C)C1CCC2(CC1)Nc1cccc3cccc(c13)N2,36.6%
10,Cc1ccc(C(=O)CSc2ncnc3sc4c(c23)CCCC4)cc1,-11.5%
11,c1ccc(Cn2nnc3c(NCc4ccc5c(c4)OCO5)nc(C4CC4)nc32)cc1,-2.72%
12,CCC(CC)C(=O)N1c2ccc(F)cc2CCC1C (stereo not drawn),0.41%
13,Cc1nc(N2CCN(Cc3ccccc3)CC2)nc2c1C(=O)CC(C)C2 (stereo not drawn),5.44%
14,Cc1cc(/C=N/NC(N)=S)c(C)n1-c1ccc(Cl)c(Cl)c1,-26.8%
15,Cn1cccc1CC(=O)N/N=C/C(Cl)=C/c1ccccc1,15.1%
16,c1ccc2c(c1)Sc1ccccc1N2CC1CN2CCC1CC2 (stereo not drawn),18.1%
17,CSc1ccc2c(c1)C(N1CCN(C)CC1)Cc1ccccc1S2 (stereo not drawn),20.5%
18,O=C(CSc1nc2ccccc2o1)Nc1ccc(N2CCOCC2)cc1,-19.7%
19,O=C1CC(c2ccccc2)n2nc(NC(=O)c3ccccc3)nc2N1 (stereo not drawn),-4.4%
20,CCN(c1ccc(OCC(=O)OCC(=O)Nc2ccc(F)c(F)c2F)cc1)S(=O)(=O)c1ccccc1,11.7%

row,Structure (SMILES),inhibition
1,O=C(Cc1n[nH]c(=O)c2ccccc12)OCC(=O)c1ccc2c(c1)OCCO2,6.84%
2,CC1CCN(C(c2cc3cc4c(cc3[nH]c2=O)OCO4)c2nnnn2CC2CCCO2)CC1 (stereo not drawn),-12.8%
3,COc1ccc(N(CC(=O)Nc2ccccc2SC)S(C)(=O)=O)cc1OC,-0.04%
4,Nc1cc(N)nc(SCc2cc(=O)oc3cc4c(cc23)CCC4)n1,0.78%
5,Nc1nnc(Sc2ccc(Cl)cc2[N+](=O)[O-])s1,0.13%
6,CCN(CC)S(=O)(=O)c1ccc2[nH]cc(C(=O)NCCc3ccccc3)c(=O)c2c1,3.6%
7,O=C(CSc1nccc(=O)[nH]1)N1c2ccccc2CCc2ccccc21,-5.17%
8,O=C(CSc1nc(Nc2ccccc2)nc(N2CCOCC2)n1)Nc1ccc([N+](=O)[O-])cc1,2.48%
9,Cc1cc(=O)oc(C)c1C(=O)NCc1cccnc1,2.68%
10,O=C(NNc1nc(-c2ccccc2)cs1)c1ccco1,-17.3%
11,COc1ccc(Cl)cc1Nc1nc(-c2sc(NC(=O)c3ccco3)nc2C)cs1,17.1%
12,Cc1cc(C)cc(OC(=O)CS(=O)c2ccc(C(F)(F)F)cc2[N+](=O)[O-])c1 (stereo not drawn),-13.2%
13,c1ccc2c(c1)[nH]c1c(N3CCCC3)ncnc12,17.7%
14,O=C(CCCNS(=O)(=O)c1ccccc1)NCc1ccco1,-7.4%
15,O=Cc1cccn1Cc1ccccc1[N+](=O)[O-],1.61%
16,CCN1CCN(c2oc(COc3ccc(Cl)cc3)nc2C#N)CC1,-4.31%
17,CCOC(=O)c1cnc2ccc(OCC)cc2c1N1CCN(c2ccccc2)CC1,-3.31%
18,COc1ccc2cc(C#N)c(NC(C)C)nc2c1,-0.85%
19,COc1cc(C2NC(=O)NC(c3ccccc3)=C2C(C)=O)ccc1OCC(=O)O (stereo not drawn),-5.88%
20,CC1CCCC(C)N1/N=C/c1c[nH]c2ccc(Br)cc12 (stereo not drawn),11%

row,Structure (SMILES),inhibition
1,COc1cccc(N=Cc2c[nH][nH]c2=O)c1,-0.27%
2,O=C(OCc1ccccc1)Oc1cncc(C(=O)O)c1,11.2%
3,COC(=O)c1ccc(C(=O)OC)c(NC(=O)COc2ccccc2OC)c1,-0.88%
4,CC(=O)Nc1nc2nc(-c3ccccc3)cc(-c3ccccc3)n2n1,-10.5%
5,CCOC(=O)C(/C=C(\C#N)C(=O)OCC)=C(/N)N1CCN(c2c(C)cccc2C)CC1,-22.8%
6,O=C(CCN1CCc2ccccc2C(c2ccccc2)C1)c1ccc2c(c1)OCCO2 (stereo not drawn),30.5%
7,CCCC(=O)c1c[nH]c(C(=O)NCCCN2CCOCC2)c1,-18.2%
8,O=C(c1ccc(CSc2nc3ccncc3[nH]2)cc1)N1CCN(c2cccc(Cl)c2)CC1,-35.5%
9,O=S(=O)(c1ccc(F)c2ccccc12)N1CCCCC1,-5.03%
10,COc1ccc(-c2[nH]ncc2/C=C(\C#N)C(=O)NC2CC2)cc1,-18.2%
11,COC(=O)C1=C(C)N(C)C(=O)/C1=C\c1ccco1,-11.7%
12,COC(=O)c1ccc(NC(=S)NCCc2cccc(C)c2)cc1,-3.52%
13,COc1ccc(S(=O)(=O)n2nc(OC(=O)c3ccccc3Br)cc2N)cc1,3.07%
14,CN(C(=O)C1CCOC1)c1nnc(-c2ccccn2)s1 (stereo not drawn),-18.9%
15,O=C1NC(c2ccc3c(c2)OCO3)Oc2ccccc21 (stereo not drawn),-11.6%
16,CCn1nnc(-c2ccccc2NS(=O)(=O)c2ccc(S(=O)(=O)N3CCCCCC3)cc2)n1,-13.5%
17,Cc1cc(C(=O)N/N=C/c2ccc[nH]2)no1,-6.52%
18,CC(C)CCNC(=S)Nc1ccc([N+](=O)[O-])cc1,17.3%
